Reference: PubChem BioAssay (NCATS)
Inconclusive results are not listed. Where a call stands in place of a potency, no number is given. A number with no mark means an inactive call. Activity calls are given as the source filed them. The call rests on the fitted dose curve; in most records, active means well fitted cell-killing curve with a large enough effect; inconclusive means small, poorly fitted or top-dose-only effect, or effect the other way; inactive means no such curve, though single readings can be large or run the other way.

Experiments:
[1] = Viability qHTS for spleen associated tyrosine kinase inhibitor (SYKi) naive MV4-11 cells (AID 1963823); further: nearly all actives have a fitted effect of over 40% in size
Method in brief: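 CellTiter-Glo luminescence, 10 min room-temperature incubation, gave viability. Cells: naive MV4-11 (500/well), treated 72 hr at 37 C, 5% CO2.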

[2] = Viability qHTS for spleen associated tyrosine kinase inhibitor (SYKi) drug resistant MV4-11 cells (AID 1963824); further: nearly all actives have a fitted effect of over 35% in size
Method in brief: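 SYK-inhibitor-resistant MV4-11 AML cells were seeded at 500 per well onto compound and cultured 72 hours (37 °C, 5% CO2). CellTiter-Glo was then added, and after 10 min at room temperature, luminescence gave viability.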
Potency means the concentration at half of the fitted maximal effect.

Row | SMILES | Potency [1] | Potency [2] | viability (% of control) [1] | viability, % of control [2]
1 | C/C=C1\[C@H](OC2OC(COC3OC(CO)C(O)C(O)C3O)C(O)C(O)C2O)OC=C(C(=O)OC)[C@H]1CC(=O)OCCc1ccc(O)cc1 (stereo partly drawn) | inactive | inactive |  | 
2 | CC1(C)CC[C@]2(C(=O)O[C@@H]3O[C@H](CO)[C@@H](O)[C@H](O)[C@H]3O)CC[C@]3(C)C(=CCC4[C@@]5(C)C[C@@H](O)[C@H](O)C(CO)(CO)C5CC[C@]43C)C2[C@@H]1O (stereo partly drawn) | inactive | inactive |  | 
3 | CC(C)CCNC(=O)c1ccc2c(c1)nc(Nc1n[nH]c3ccc(-c4ccccc4OC(F)(F)F)cc13)n2C1CCC(O)CC1 (stereo not drawn) | 16.4 µM (active) | 16.4 µM (active) |  | 
4 | COc1ccc(C(=O)O[C@H]2C=COC=C3C=C4C(=O)N(C)C(=S)C(=O)N4[C@@H]32)cc1Oc1cc(C=O)ccc1O | 2.82 µM (active) | 2.24 µM (active) |  | 
5 | CNC(=O)[C@H]1O[C@@H](n2cnc3c(NCc4ccc(N)c(I)c4)ncnc32)[C@H](O)[C@@H]1O |  |  | 77.1% [at 9.25 µM] | 80.4% [at 9.25 µM]
6 | Cc1occc(=O)c1O[C@@H]1O[C@H](COC(=O)CC(C)(O)CC(=O)O)[C@@H](O)[C@H](O)[C@H]1O (stereo partly drawn) | inactive | inactive |  | 
7 | CC1(C=O)CC[C@]2(C(=O)O[C@@H]3O[C@H](CO)[C@@H](O)[C@H](O)[C@H]3O)CC[C@]3(C)C(=CCC4[C@@]5(C)C[C@H](O)[C@H](O[C@@H]6OC[C@@H](O)[C@H](O)[C@H]6O)[C@@](C)(CO)C5CC[C@]43C)C2C1 (stereo partly drawn) |  |  | 95.5% [at 9.25 µM] | 103% [at 9.25 µM]
8 | CC(CCc1ccccn1)(CCc1ccccn1)C(=O)c1ccccc1 | inactive | inactive |  | 
9 | CC1(O)CC(O)C2C(C(=O)O)=COC(OC3OC(CO)C(O)C(O)C3OC(=O)/C=C/c3ccc(O)cc3)C21 (stereo not drawn) | inactive | inactive |  | 
